Assay results as given in PubChem BioAssay AID588466 (NMMLSC, 2011).
The campaign covered roughly 2,100 compounds. About 30 (1%) were called active.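 The calls were made as follows: active = compounds whose mean binding response over two repeats is below 75% of the DMSO control; inactive = the rest.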 Only a sample is shown.

target: Desmoglein-3 (Homo sapiens) (UniProt P32926); test: inhibitors of anti-DSG3 scFv binding to DSG3, confirmation, biochemical, cherry pick 1, bead-based, flow cytometry (AID 588466); details: Protein G beads with DSG3, scFv-GFP binding, at 10 µM, active compounds read low;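 also: 100% = 2% DMSO vehicle and 0% = excess soluble DSG3 blocking control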
Sequence (P32926 whole entry, looked up): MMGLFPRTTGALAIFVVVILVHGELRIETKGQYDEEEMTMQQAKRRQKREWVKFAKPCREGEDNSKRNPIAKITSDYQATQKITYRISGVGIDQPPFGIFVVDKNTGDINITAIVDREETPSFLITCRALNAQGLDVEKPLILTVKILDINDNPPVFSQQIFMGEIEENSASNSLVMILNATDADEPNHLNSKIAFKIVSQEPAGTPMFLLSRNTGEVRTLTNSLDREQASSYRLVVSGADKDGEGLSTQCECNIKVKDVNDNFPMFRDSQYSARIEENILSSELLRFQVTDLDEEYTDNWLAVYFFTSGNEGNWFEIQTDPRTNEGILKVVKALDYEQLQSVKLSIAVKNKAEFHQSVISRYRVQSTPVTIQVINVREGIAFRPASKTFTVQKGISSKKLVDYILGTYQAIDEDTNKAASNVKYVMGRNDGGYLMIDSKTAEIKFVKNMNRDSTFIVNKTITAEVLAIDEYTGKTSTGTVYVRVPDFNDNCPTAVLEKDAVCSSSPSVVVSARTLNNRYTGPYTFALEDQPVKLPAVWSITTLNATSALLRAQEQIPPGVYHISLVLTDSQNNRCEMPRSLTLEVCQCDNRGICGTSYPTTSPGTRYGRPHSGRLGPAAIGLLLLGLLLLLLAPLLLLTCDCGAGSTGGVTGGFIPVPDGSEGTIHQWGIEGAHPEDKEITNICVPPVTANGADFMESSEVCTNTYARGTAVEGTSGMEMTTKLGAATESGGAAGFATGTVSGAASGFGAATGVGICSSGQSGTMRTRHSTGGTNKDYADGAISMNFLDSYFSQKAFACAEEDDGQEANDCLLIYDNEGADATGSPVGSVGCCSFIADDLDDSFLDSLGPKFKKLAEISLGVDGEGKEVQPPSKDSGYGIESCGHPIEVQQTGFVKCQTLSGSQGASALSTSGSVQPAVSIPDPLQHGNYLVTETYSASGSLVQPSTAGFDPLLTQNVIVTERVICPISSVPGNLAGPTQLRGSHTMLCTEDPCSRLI

Binding response (% of DMSO), inactive:
Cc1cc(C)n2c(SCC(=O)N3CCN(S(=O)(=O)c4ccc(Cl)cc4)CC3)nnc2n1 92.2%
CCCCSc1nnc(-c2ccc(NC(=O)CCc3ccccc3)cc2)n1C 104%
CC(C)Oc1ccc(C(=O)Nc2ccc(NC(=O)c3ccco3)c(Cl)c2)cc1 100%
COc1ccc(NC(=O)c2cc(-c3ccc(C)o3)nc3ccccc23)cc1OC 103%
N#Cc1c(-c2ccc(F)cc2)cc(-c2ccccc2)nc1SCC(=O)NCC(=O)O 99.8%
CCOC(=O)c1c(-c2ccccc2)c[nH]c1C 97.4%
Nc1nc(SCc2nnc(SCC(=O)O)n2-c2ccccc2)nc2sc3c(c12)CCCC3 106%
COc1ccc(-n2ccc(=O)c(C(=O)Nc3ccc(S(=O)(=O)Nc4nccs4)cc3)n2)cc1 99.6%
COCC(C)n1c(C)cc(C(=O)COC(=O)c2nn(C)c(=O)c3ccccc23)c1C (stereo not given) 98.2%
CC(=O)C1=C(O)CC(c2ccccc2)CC1=NCCc1c(C)[nH]c2ccc(C)cc12 (stereo not given) 96.5%
COc1ccc(S(=O)(=O)N2CCN(CC(=O)Nc3cc(Cl)ccc3Cl)CC2)cc1 95%
COc1ccc(C)cc1NS(=O)(=O)c1ccc2c(c1)CCN2C(C)=O 99.4%
NC(=O)CC(NC(=O)Cc1cccc2ccccc12)c1ccc(NCCOc2ccccc2)c([N+](=O)[O-])c1 (stereo not given) 104%
CCOC(=O)c1sc(NC(=O)C(CC)Sc2nccn2C)nc1C (stereo not given) 105%
COc1cccc(C(=O)NCc2ccc3c(c2)cc(C)n3C)c1 109%
COc1ccc(-c2cc(=O)oc3cc(OCC(=O)Nc4ccccn4)ccc23)cc1 88.2%
O=C1c2ccc(-c3ccc(F)cc3OCc3ccccc3)cc2S(=O)(=O)c2cccc(C(=O)N3CCN(c4ncc(Br)cn4)CC3)c21 84.2%
CCN(CC)CCn1c2c(c(SCC(=O)Nc3ccc(C)c(F)c3)nc1=O)CCC2 103%
CC1=CCC2C(=O)N(c3ccc(C)c(Br)c3)C(=O)C2C1 (stereo not given) 109%
Clc1ccc(-[n+]2c(-c3cccc(Br)c3)[nH]c3nc4ccccc4nc32)cc1 90.4%
Cc1c(C(=O)N2CCN(c3ccc(F)cc3)CC2)sc2nc(-c3ccccc3)cn12 101%
COc1ccc(C(=O)Nn2c(C)nc3ccccc3c2=O)cc1Br 98%
CCOc1ccc2c(c1)C(NC(C)=O)C(=O)N2CCN1CCOCC1 (stereo not given) 97.4%
Cc1cc(NC(=O)CSc2nccn2-c2ccc(Cl)cc2)no1 103%
NNc1nc2c(-c3ccc(Cl)cc3)nnn2c2ccccc12 91.9%
